Laboratory results from PubChem BioAssay AID1159580 (chemical genetic matrix, 2015).
The whole screen tested about 5,500 compounds, of which about 2,000 (36%) were called active. Not shown: some 18% with an inconclusive outcome. No stated cut-off is given here; in the data, active means normalized growth mostly below about 0.91 (no sharp cut-off); inconclusive means no clear call, values can overlap the other calls; inactive means mostly above about 0.92. This is one part of the list.

Assay: chemical genetic growth profiling, strain panel (AID 1159580);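 further: tested at 20 µM; growth read once vehicle control cultures reached saturation at 30 °C; 1 = growth at the plate median or of vehicle wells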
Conditions: growth OD

Measured: normalized growth

C[n+]1c2cc(N)ccc2cc2ccc(N)cc21
active: S. cerevisiae deletion strains, locus YKL160W, strain elf1, stronger effect = lower value 0.586 | S. cerevisiae deletion strains, locus YKL190W, strain CNB1, stronger effect = lower value 0.85 | S. cerevisiae deletion strains, locus YKR001C, strain vps1, stronger effect = lower value 0.844 | S. cerevisiae deletion strains, locus YKR026C, strain gcn3, stronger effect = lower value 0.696 | S. cerevisiae deletion strains, locus YKR091W, strain srl3, stronger effect = lower value 0.784 | S. cerevisiae deletion strains, locus YLL001W, strain dnm1, stronger effect = lower value 0.456 | S. cerevisiae deletion strains, locus YLL026W, stronger effect = lower value 0.471 | S. cerevisiae deletion strains, locus YLL041C, strain sdh2, stronger effect = lower value 0.652 | S. cerevisiae deletion strains, locus YLR027C, strain aat2, stronger effect = lower value 0.446 | S. cerevisiae deletion strains, locus YLR058C, strain SHM2, stronger effect = lower value 0.743 | S. cerevisiae deletion strains, locus YLR102C, strain apc9, stronger effect = lower value 0.924 | S. cerevisiae deletion strains, locus YLR221C, strain rsa3, stronger effect = lower value 0.468 | S. cerevisiae deletion strains, locus YLR258W, strain gsy2, stronger effect = lower value 0.524 | S. cerevisiae deletion strains, locus YLR262C, strain YPT6 (second series), stronger effect = lower value 0.718 | S. cerevisiae deletion strains, locus YLR268W, strain sec22, stronger effect = lower value 0.776 | S. cerevisiae deletion strains, locus YLR320W, strain mms22, stronger effect = lower value 0.191 | S. cerevisiae deletion strains, locus YLR330W, strain CHS5, stronger effect = lower value 0.863 | S. cerevisiae deletion strains, locus YLR342W, strain FKS1, stronger effect = lower value 0.752 | S. cerevisiae deletion strains, locus YLR357W, strain rsc2, stronger effect = lower value 0.669 | S. cerevisiae deletion strains, locus YLR370C, strain arc18, stronger effect = lower value 0.506 | S. cerevisiae deletion strains, locus YLR371W, strain rom2, stronger effect = lower value 0.908 | S. cerevisiae deletion strains, locus YLR384C, strain iki3, stronger effect = lower value 0.682 | S. cerevisiae deletion strains, locus YLR418C, strain cdc73, stronger effect = lower value 0.727 | S. cerevisiae deletion strains, locus YML016C, strain PPZ1, stronger effect = lower value 0.806 | S. cerevisiae deletion strains, locus YML032C, strain rad52, stronger effect = lower value 0.195 | S. cerevisiae deletion strains, locus YML120C, strain ndi1, stronger effect = lower value 0.409 | S. cerevisiae deletion strains, locus YML124C, strain tub3, stronger effect = lower value 0.928 | S. cerevisiae deletion strains, locus YMR058W, strain fet3, stronger effect = lower value 0.531 | S. cerevisiae deletion strains, locus YMR078C, strain ctf18, stronger effect = lower value 0.783 | S. cerevisiae deletion strains, locus YMR125W, strain sto1, stronger effect = lower value 0.703 | S. cerevisiae deletion strains, locus YMR129W, stronger effect = lower value 0.648 | S. cerevisiae deletion strains, locus YMR205C, strain PFK2, stronger effect = lower value 0.439 | S. cerevisiae deletion strains, locus YMR223W, strain ubp8, stronger effect = lower value 0.717 | S. cerevisiae deletion strains, locus YMR263W, strain SAP30, stronger effect = lower value 0.626 | S. cerevisiae deletion strains, locus YNL067W, strain RPL9B, stronger effect = lower value 0.698 | S. cerevisiae deletion strains, locus YNL071W, strain lat1, stronger effect = lower value 0.28 | S. cerevisiae deletion strains, locus YNL128W, strain TEP1, stronger effect = lower value 0.613 | S. cerevisiae deletion strains, locus YNL153C, strain GIM3, stronger effect = lower value 0.744 | S. cerevisiae deletion strains, locus YNL209W, strain ssb2, stronger effect = lower value 0.554 | S. cerevisiae deletion strains, locus YNL233W, strain BNI4, stronger effect = lower value 0.725 | S. cerevisiae deletion strains, locus YNL248C, strain rpa49, stronger effect = lower value 0.167 | S. cerevisiae deletion strains, locus YNL250W, strain rad50, stronger effect = lower value 0.817 | S. cerevisiae deletion strains, locus YNL271C, strain bni1, stronger effect = lower value 0.911 | S. cerevisiae deletion strains, locus YNL298W, strain CLA4, stronger effect = lower value 0.896 | S. cerevisiae deletion strains, locus YNL307C, strain MCK1, stronger effect = lower value 0.66 | S. cerevisiae deletion strains, locus YNL322C, strain KRE1 (second series), stronger effect = lower value 0.218 | S. cerevisiae deletion strains, locus YNL322C, strain KRE1, stronger effect = lower value 0.836 | S. cerevisiae deletion strains, locus YNR049C, strain mso1, stronger effect = lower value 0.677 | S. cerevisiae deletion strains, locus YNR052C, strain pop2, stronger effect = lower value 0.801 | S. cerevisiae deletion strains, locus YOL006C, strain TOP1, stronger effect = lower value 0.349 | S. cerevisiae deletion strains, locus YOL147C, strain pex11, stronger effect = lower value 0.882 | S. cerevisiae deletion strains, locus YOR001W, strain rrp6, stronger effect = lower value 0.442 | S. cerevisiae deletion strains, locus YOR061W, strain CKA2, stronger effect = lower value 0.865 | S. cerevisiae deletion strains, locus YOR069W, strain VPS5, stronger effect = lower value 0.915 | S. cerevisiae deletion strains, locus YOR070C, strain gyp1, stronger effect = lower value 0.557 | S. cerevisiae deletion strains, locus YOR080W, strain dia2, stronger effect = lower value 0.409 | S. cerevisiae deletion strains, locus YOR083W, strain WHI5, stronger effect = lower value 0.452 | S. cerevisiae deletion strains, locus YOR106W, strain vam3, stronger effect = lower value 0.38 | S. cerevisiae deletion strains, locus YOR136W, strain idh2, stronger effect = lower value 0.91 | S. cerevisiae deletion strains, locus YOR144C, strain elg1, stronger effect = lower value 0.858 | S. cerevisiae deletion strains, locus YOR184W, strain ser1, stronger effect = lower value 0.664 | S. cerevisiae deletion strains, locus YOR231W, strain MKK1, stronger effect = lower value 0.822 | S. cerevisiae deletion strains, locus YOR265W, strain rbl2, stronger effect = lower value 0.599 | S. cerevisiae deletion strains, locus YOR270C, strain vph1, stronger effect = lower value 0.353 | S. cerevisiae deletion strains, locus YOR290C, strain snf2, stronger effect = lower value 0.447 | S. cerevisiae deletion strains, locus YPL051W, strain arl3, stronger effect = lower value 0.597 | S. cerevisiae deletion strains, locus YPL055C, strain LGE1, stronger effect = lower value 0.678 | S. cerevisiae deletion strains, locus YPL078C, strain atp4, stronger effect = lower value 0.465 | S. cerevisiae deletion strains, locus YPL106C, strain sse1, stronger effect = lower value 0.695 | S. cerevisiae deletion strains, locus YPL240C, strain hsp82, stronger effect = lower value 0.685 | S. cerevisiae deletion strains, locus YPL241C, strain CIN2, stronger effect = lower value 0.88 | S. cerevisiae deletion strains, locus YPR119W, strain clb2, stronger effect = lower value 0.92 | S. cerevisiae deletion strains, locus YPR163C, strain tif3, stronger effect = lower value 0.883 | S. cerevisiae deletion strains, locus YPR167C, strain met16, stronger effect = lower value 0.865 | S. cerevisiae deletion strains, strain wtn01, stronger effect = lower value 0.793 | S. cerevisiae strains, strain wild type, stronger effect = lower value 0.831
inactive: S. cerevisiae deletion strains, locus YKL009W, strain mrt4, stronger effect = lower value 0.933 | S. cerevisiae deletion strains, locus YKL068W, stronger effect = lower value 0.956 | S. cerevisiae deletion strains, locus YKL085W, strain MDH1 (second series), stronger effect = lower value 0.963 | S. cerevisiae deletion strains, locus YKL085W, strain MDH1, stronger effect = lower value 0.963 | S. cerevisiae deletion strains, locus YLR039C, strain RIC1, stronger effect = lower value 0.906 | S. cerevisiae deletion strains, locus YLR113W, strain HOG1, stronger effect = lower value 0.862 | S. cerevisiae deletion strains, locus YLR262C, strain YPT6, stronger effect = lower value 0.902 | S. cerevisiae deletion strains, locus YLR342W, strain FKS1 (second series), stronger effect = lower value 0.802 | S. cerevisiae deletion strains, locus YMR231W, strain pep5, stronger effect = lower value 0.945 | S. cerevisiae deletion strains, locus YMR307W, strain GAS1, stronger effect = lower value 0.874 | S. cerevisiae deletion strains, locus YNL183C, strain NPR1, stronger effect = lower value 0.87 | S. cerevisiae deletion strains, locus YOL012C, strain htz1 0.393 | S. cerevisiae deletion strains, locus YOR316C, strain cot1, stronger effect = lower value 0.926 | S. cerevisiae deletion strains, locus YPL256C, strain CLN2, stronger effect = lower value 0.903 | S. cerevisiae deletion strains, locus YPR141C, strain kar3, stronger effect = lower value 0.93
